Values joined by “and” are separate entries in the source; they are usually repeats but may differ in a detail not shown here. Equal entries are not always repeated. Results filed as inconclusive are left out. A structure can be active in one record and inactive in another. Active and inactive are the calls of the source. Calls come from the whole dose curve; as a rule, active = well fitted cell-killing curve with a large enough effect in the repeat runs; inconclusive = weak or mixed curves, or effect the other way; inactive = flat fitted curve, though single readings scatter.
% is set by controls: 0 for no effect and ±100 for the full control effect; potency is the fitted concentration of half-maximal effect.

The nature of this test: qHTS RealTime-Glo MT Cell Viability Assay in HEK293 cells - 16 hour (AID 1224872). Note: nearly all actives have a fitted effect of over 50% in size. The note with it: RealTime-Glo luminescence; series mostly up to 76.8 µM. From the text: National Center for Advancing Translational Sciences [NCATS]
NIH Chemical Genomics Center [NCGC]
U.S. Environmental Protection Agency [EPA]
National Institutes of Environmental Health Sciences [NIEHS]
National Toxicology Program [NTP]
U.S. Food and Drug Administration [FDA]
Measure of cell viability is critical in the cell-base assay. Analysis of cell viability is necessary for the characterization of cell responses to cytotoxic drugs and environmental stress. A RealTime-Glo MT Cell Viability Assay to monitor cell viability in real time of continues cell culture during 40 hours of compound treatment was used to screen Tox21 10K library compounds in Hek293 cells. The RealTime-Glo MT Cell Viability Assay is a nonlytic, homogeneous, bioluminescent method to measure cell viability in real time using a simple, plate-based method. The assay involves adding NanoLuc luciferase and a cell-permeant prosubstrate to cells in culture. Viable cells reduce the proprietary prosubstrate to generate a substrate for NanoLuc luciferase. This substrate diffuses from cells into the surrounding culture medium, where it is rapidly used by the NanoLuc Enzyme to produce a luminescent signal. The signal correlates with the number of viable cells, making the assay well suited for cytotoxicity studies.
Tox21 Assay Protocol Summary:
The mixture of Hek293 cell suspension and reagents were dispensed at 600cells/6 ul/well in 1536-well tissue culture treated black solid bottom plates using a Multidrop dispenser. After the assay plates were incubated at a 37 C/5% CO2 incubator for 5 hours, 23 nL of compounds dissolved in DMSO, positive and negative controls was transferred to the assay plate by a pintool work station. The plates were incubated at 37 C for 40 hours. The luminescence intensity were measured at 0h, 8h, 16h, 24h, 32h and 40h time points using ViewLux plate reader during compound treatment.
On the technique in general: In qHTS, concentration-response curves come from the screen itself.
For the molecule `CC(c1ccc(O)cc1)c1ccc(O)cc1`, the Potency was 45.9 µM (active) and inactive.
On to `CC(C)OC(=O)C(O)(c1ccc(Cl)cc1)c1ccc(Cl)cc1`, for which the Potency is 30.9 µM (active).
Take `ClC1=C(Cl)C2(Cl)C3C(Cl)C=CC3C1(Cl)C2(Cl)Cl` (stereo not given): the Potency was 43.8 µM (active) and 43.6 µM (active).
On to `O=c1c(C2CC(c3ccc(-c4ccc(Br)cc4)cc3)Cc3ccccc32)c(O)sc2ccccc12` (stereo not given), for which the Potency entry is “inactive”.
On to `Clc1ccc(-c2ccc(Cl)c(Cl)c2Cl)c(Cl)c1Cl`, for which the Potency result is “inactive”.
On to `CC(=[OH+])/C=C(/C)[O-].CC(=[OH+])/C=C(\C)[O-].CC(=[OH+])/C=C(\C)[O-].[Fe]`, for which the Potency result is “inactive”.
Under `CCCCCCCCCCCCCCCC[n+]1ccccc1` stands 21.6 µM (active) [middle of 4 runs]; under `FC(Cl)(Cl)Cl`, “inactive”.
Under `NC(=O)c1ccc(N)nc1` stands “inactive”; under `ClC(Cl)=C(Cl)Cl`, “inactive”.
With `C[CH2][Hg][N]1C(=O)C2C(C1=O)C1(Cl)C(Cl)=C(Cl)C2(Cl)C1(Cl)Cl` (stereo not given) the figure was 2.61 µM (active); with `CC(C)CC(C)(c1ccc(O)cc1)c1ccc(O)cc1`, 43.8 µM (active) and inactive.
Consider `[CH3][Hg][Cl]`, for which the Potency was 4.89 µM (active).
For the molecule `Oc1c(Cl)c(Cl)cc(Cl)c1Cl`, the Potency is 47.6 µM (active).
For the molecule `CCCCCCCCCBr`, the Potency result is “inactive”.
For the molecule `CCCN(CCC)c1c([N+](=O)[O-])cc(S(N)(=O)=O)cc1[N+](=O)[O-]`, the Potency is 16.5 µM (active).
In the case of `Oc1ccc2ccc3cccc4ccc1c2c34`, the Potency was 15.5 µM (active).
Turning to `CCCN(CCC)CCc1c[nH]c2ccccc12`, the Potency result was “inactive”.
For `Oc1ccc(C2(c3ccc(O)cc3)c3ccccc3-c3ccccc32)cc1`, the Potency was 49 µM (active).
For `CC(C)N1C(=O)N(c2ccccc2)CSC1=NC(C)(C)C`, the Potency is 19.5 µM (active).
In the case of `NC(=O)CCl`, the Potency result was “inactive”.
As for `Nc1ccc(Cc2ccc(N)c(Cl)c2)cc1Cl`, the Potency was 29.9 µM (active).
Consider `CC(C)CC(C)N` (stereo not given), for which the Potency entry is “inactive”.
For `C[C@H]1O[C@@H](O[C@H]2[C@@H](O)C[C@H](O[C@H]3[C@@H](O)C[C@H](O[C@H]4CC[C@@]5(C)[C@H](CC[C@@H]6[C@@H]5CC[C@]5(C)[C@@H](C7=CC(=O)OC7)CC[C@]65O)C4)O[C@@H]3C)O[C@@H]2C)C[C@H](O)[C@@H]1O`, the Potency was 0.0952 µM (active).
As for `O=[N+]([O-])c1cc([N+](=O)[O-])c2ccccc2c1`, the Potency result was “inactive”.
As for `Cc1cc(C)c(C2=C(OC(=O)CC(C)(C)C)C3(CCCC3)OC2=O)c(C)c1`, the Potency entry is “inactive”.
Consider `Cn1[nH]nnc1=S`, for which the Potency entry is “inactive”.
As for `[Cl][Sb]([Cl])[Cl]`, the Potency entry is “inactive”.
With `COc1ccc(OC)c(CC(C)N)c1` (stereo not given), the Potency entry is “inactive”.
In the case of `CCCN(CC)CC1COC2(CCC(C(C)(C)C)CC2)O1` (stereo not given), the Potency entry was “inactive”.
Under `CCC(C)(C)C(=O)OC1=C(c2ccc(Cl)cc2Cl)C(=O)OC12CCCCC2` stands “inactive”; under `C1CCC2CCCCC2C1` (stereo not given), “inactive”.
On to `Oc1ccc(C(=C(Cl)Cl)c2ccc(O)cc2)cc1`, for which the Potency is 43.6 µM (active).
Take `N#CCc1ccc(Cl)cc1`: the Potency entry is “inactive”.
For the molecule `Clc1ccc(COC(Cn2ccnc2)c2ccc(Cl)cc2Cl)cc1` (stereo not given), the Potency is 20.4 µM (active) and 19.4 µM (active).
Consider `O=C1C=CC(=O)c2ccccc21`, for which the Potency is 5.49 µM (active).
For `N#Cc1c(-c2ccc(Cl)cc2)[nH]c(C(F)(F)F)c1Br`, the Potency was 6.92 µM (active).
Regarding `Clc1ccc(CO/N=C(\Cn2ccnc2)c2ccc(Cl)cc2Cl)c(Cl)c1`, the Potency is 21.3 µM (active).
`Cc1cc(N=Nc2ccccc2C)ccc1N`: the Potency is 21.9 µM (active) and 19.5 µM (active).
For the molecule `CCN(CC)C(=S)[S-].CCN(CC)C(=S)[S-].[Zn+2]`, the Potency is 5.45 µM (active).

Source of the values: PubChem BioAssay (Tox21).
